The structures appear in SMILES notation. Active and inactive are the calls of the source. Calls follow the shape of the dose curve; as a rule, active = well fitted activation curve with a large enough effect; inconclusive = small, poorly fitted or top-dose-only effect; inactive = flat fitted curve, though single readings scatter.

This assay can be described thus: Cellular Toxicity (caspase-3) N2a (AID 665).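 Also: compound exposure lasted 16 h at 37 °C before readout.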 The conditions noted are these: N2a cells, luminescence, normalized: DMSO 0%, 10 µM staurosporine 100%; series mostly up to 92.2 µM; caspase-3 activation: at the top concentration. From the text: NIH Chemical Genomics Center [NCGC]
NIH Molecular Libraries Screening Centers Network [MLSCN]
National Institutes of Environmental Health Sciences [NIEHS]
National Toxicology Program [NTP]
We have developed a 1536-well cell-based assay for quantitative high throughput screening (qHTS) against a number of cell lines to determine in vitro caspase 3/7 activity of small molecules. This particular assay uses the N2a cell line which is derived from mouse neuroblastoma.
NCGC Assay Protocol Summary:
The Caspase-Glo 3/7 assay (Promega) is a homogeneous method to measure caspase-3 and caspase-7 activities in cultured cells. The quantitation of caspase 3/7 activity is based on the cleavage of a peptide-aminoluciferin substrate. After caspase cleaves the substrate the free aminoluciferin is liberated and serves as the substrate of luciferase, which generates the light. The luminescent signal is proportional to the amount of caspase 3/7 activity present.
Using the Caspase-Glo 3/7 assay, the amount of caspase 3/7 activity was measured in the N2a cells with complete culture medium following compound treatment for 16 hours. The assay was performed in opaque white 1536-well plates. In the screen, staurosporine and doxorubicin were used as positive controls. Library compounds were measured for their ability to cause the activation of caspase 3/7 in the cell line, as reflected by an increase in luminescence signal, in a concentration-dependent manner. Data were normalized to the controls for basal activity (DMSO only) and 100% stimulation (10 uM staurosporine). AC50 values were determined from concentration-response data modeled with the standard Hill equation.
qHTS protocol for caspase 3/7 assay in mouse N2a cell line
[Step] [Parameter] [Value] [Description]
1. Reagent; 5 uL; 1500 mouse N2a cells/well
2. Time; 5 hr; 37 °C incubation
4. Controls; 23 nL; doxorubicin 7 pM to 100 uM & staurosporine 1.4 pM to 20 uM
5. Time; 16 hr; 37 °C incubation
6. Reagent; 5 uL; Caspase-Glo 3/7 reagent
7. Time; 1 hr; Room Temperature
8. Detection; Luminescence; Viewlux plate reader
Keywords: caspase 3/7, apoptosis, mouse N2a cell line, luminescence, NTPHTS, NTPHTS_NCGC, NIEHS, EPA, DSSTox, MLSMR, MLSCN, NIH Roadmap, qHTS, NCGC
`CN1C[C@H](C(=O)N[C@]2(C)O[C@@]3(O)[C@@H]4CCCN4C(=O)[C@H](Cc4ccccc4)N3C2=O)C=C2c3cccc4[nH]cc(c34)C[C@H]21`: the “caspase-3 activation” value was -7.12% (inactive). On the same count and under the same terms, the result for `C[C@]12CCC(=O)C=C1CC[C@@H]1[C@@H]2CC[C@@]2(C)[C@H]1CC[C@]2(C)O` reads 7.42% (inactive). In the case of `C[C@]12CCC(=O)C=C1CC[C@@H]1[C@@H]2CC[C@]2(C)C(=O)CC[C@@H]12`, the molecule was classed as inactive. `COC(=O)C(c1ccccc1)C1CCCCN1` (centres undefined): the “caspase-3 activation” value was -1.95% (inactive). Still for that read-out and setting: the value for `CCC(C)(C)c1ccc(O)cc1` was -2.19% (inactive); that for `O=P1(N(CCCl)CCCl)NCCCO1` (centres undefined) was -2.9% (inactive); that for `Nc1ccccc1` was -4.57% (inactive). Same read-out and setting: the value for `Oc1ccc(Cl)cc1` was 1.62% (inactive). Same read-out and setting: the value for `CCOC(=O)CC(SP(=S)(OC)OC)C(=O)OCC` (centres undefined) was 3.03% (inactive); that for `COP(=S)(OC)Oc1ccc(SC)c(C)c1` was -3.74% (inactive).

Consider `O=C(O)CCCc1ccc(N(CCCl)CCCl)cc1`, for which the “caspase-3 activation” value was 5.86% (inactive).

Regarding `C[C@]1(O)CC[C@H]2[C@@H]3CCC4=CC(=O)CC[C@]4(C)[C@@]3(F)[C@@H](O)C[C@@]21C`, the “caspase-3 activation” value was -3.6% (inactive).

For the molecule `CCCC(C)(COC(N)=O)COC(N)=O`, the “caspase-3 activation” value is -0.708% (inactive).

As to `Nc1ccccc1C(=O)O`, the “caspase-3 activation” value is -1.71% (inactive). Same read-out and setting: the value for `CC(C)c1cccc(C(C)C)c1O` was 2.62% (inactive).

Consider `Clc1ccc(C(c2ccc(Cl)cc2)C(Cl)(Cl)Cl)cc1`, for which the “caspase-3 activation” value is 15.3% (inactive). Same read-out and setting: the value for `CC(C)NC(C)C` was -1.28% (inactive).

As for `NCCc1ccc(O)cc1`, the “caspase-3 activation” value was 3.92% (inactive). Same read-out and setting: the value for `COc1cc(OC)c(OC)cc1C=O` was -1.35% (inactive).

Source of the values: PubChem BioAssay (NCATS).
